Read-out in assay [1]: C-C motif chemokine 2 (Homo sapiens) (UniProt P13500)
Nature of the assay: BSK_KF3CT_MCP1: BioMAP Diversity Plus: KF3CT Assay for Monocyte Chemoattractant Protein 1 (MCP1/CCL2) Biomarker Activity (AID 2283073). Conditions: primary human keratinocytes with fibroblasts; actives raise or lower the signal. In a few lines: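 ELISA readout of MCP-1 after 24 h chemical dosing of a human skin primary co-culture of keratinocytes and foreskin fibroblasts. Activity was fitted in both directions against DMSO.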

Read-out in assay [2]: urokinase plasminogen activator (uPA), PLAU (gene 5328)
Nature of the assay: BSK_KF3CT_uPA: BioMAP Diversity Plus: KF3CT Assay for urokinase plasminogen activator (uPA) Biomarker Activity (AID 2283075). To be noted: primary human keratinocytes with fibroblasts; actives raise or lower the signal. The procedure, abridged:
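Primary human keratinocyte/foreskin fibroblast co-culture exposed to chemical; uPA measured by ELISA at 24 h. Bidirectional fit versus DMSO, with parallel SRB total-protein staining for cytotoxicity.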

Read-out in assay [3]: CD40, CD40 (gene 958)
In words: BSK_LPS_CD40: BioMAP Diversity Plus: LPS Assay for CD40 Biomarker Activity (AID 2283076). Conditions: primary human HUVEC with PBMC; actives raise or lower the signal. The procedure, abridged: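 Cells were dosed, incubated 24 h, then assayed for CD40 by ELISA. Gain or loss of signal was analysed relative to DMSO controls. The culture paired human umbilical vein endothelium with peripheral blood mononuclear cells.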

Read-out in assay [4]: E-selectin (Homo sapiens) (UniProt P16581)
In words: BSK_LPS_Eselectin: BioMAP Diversity Plus: LPS Assay for Eselectin Biomarker Activity (AID 2283077). Conditions: primary human HUVEC with PBMC; actives raise or lower the signal. In a few lines: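 Primary human vascular co-culture (endothelium plus PBMC) was dosed with chemical, then E-selectin quantified by ELISA at 24 h. Endpoint values derive from bidirectional curve fitting relative to DMSO.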

Read-out in assay [5]: Interleukin-8 (IL8), CXCL8 (gene 3576)
In words: BSK_LPS_IL8: BioMAP Diversity Plus: LPS Assay for Interleukin-8 (IL8) Biomarker Activity (AID 2283078). To be noted: primary human HUVEC with PBMC; actives raise or lower the signal. In a few lines:
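Readout is IL-8 by ELISA, taken 24 h after compounds were added to LPS-stimulated endothelial/PBMC co-cultures. Both increases and decreases relative to DMSO control were scored through bidirectional fitting.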

Assay [6] in a line: BSK_LPS_SRB: Viability Assessment in the BioMAP Diversity Plus: LPS Assay (AID 2283079).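 Note: total protein by sulforhodamine B absorbance as a cytotoxicity measure; measured one day after compound addition.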 Conditions: primary human HUVEC with PBMC. In a few lines:
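Readout is SRB absorbance at 560 nm (0.1% stain, TCA-fixed parallel cultures) as a total-protein cytotoxicity measure. Cells: primary human umbilical vein endothelium plus peripheral blood mononuclear cells, 24 h after chemical exposure; DMSO served as baseline.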

Read-out in assay [7]: Interleukin-1 alpha (IL1a), IL1A (gene 3552)
Nature of the assay: BSK_LPS_IL1a: BioMAP Diversity Plus: LPS Assay for Interleukin-1 alpha (IL1a) Biomarker Activity (AID 2283080). Conditions: primary human HUVEC with PBMC; actives raise or lower the signal. In a few lines: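 ELISA read-out of IL-1 alpha from a human primary vascular co-culture (endothelium plus PBMC) under LPS, sampled 24 hours post-dosing. Activity was fitted in both directions relative to DMSO controls.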

Read-out in assay [8]: Monocyte Chemoattractant Protein-1 (MCP1), CCL2 (gene 6347)
In words: BSK_LPS_MCP1: BioMAP Diversity Plus: LPS Assay for Monocyte Chemoattractant Protein-1 (MCP1) Biomarker Activity (AID 2283081). To be noted: primary human HUVEC with PBMC; actives raise or lower the signal. The procedure, abridged: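 Human endothelial–PBMC co-cultures were dosed with chemical, then LPS-driven MCP-1 levels were quantified by ELISA at 24 h. Activity in either direction was fitted versus DMSO negative control.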

The nature of assay [9]: BSK_LPS_PGE2: BioMAP Diversity Plus: LPS Assay for Prostaglandin E2 (PGE2) Biomarker Activity (AID 2283082).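 For AC50: secreted prostaglandin E2 measured by ELISA in LPS-stimulated co-culture.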 To be noted: primary human HUVEC with PBMC; actives raise or lower the signal. In a few lines:
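HUVEC plus PBMC co-culture stimulated with LPS; secreted PGE2 quantified by ELISA 24 h after chemical dosing. Activity fitted bidirectionally against DMSO as negative control and baseline; parallel SRB total-protein staining served as cytotoxicity check.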

Read-out in assay [10]: Macrophage colony-stimulating factor (MCSF), CSF1 (gene 1435)
In words: BSK_LPS_MCSF: BioMAP Diversity Plus: LPS Assay for Macrophage colony-stimulating factor (MCSF) Biomarker Activity (AID 2283083). To be noted: primary human HUVEC with PBMC; actives raise or lower the signal. The procedure, abridged:
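ELISA readout of M-CSF after 24 h compound exposure in a human endothelial/PBMC co-culture. Activity, in either direction, is fitted relative to DMSO vehicle.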

Read-out in assay [11]: Tissue Factor, F3 (gene 2152)
Nature of the assay: BSK_LPS_TissueFactor: BioMAP Diversity Plus: LPS Assay for Tissue Factor Biomarker Activity (AID 2283084). To be noted: primary human HUVEC with PBMC; actives raise or lower the signal. In a few lines: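 ELISA signal for cell-surface Tissue Factor (CD142) was read 24 h after compound dosing of an LPS-stimulated human endothelial–PBMC primary co-culture. Gain or loss of signal was scored relative to DMSO.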

Read-out in assay [12]: Tumor necrosis factor (Homo sapiens) (UniProt P01375)
Nature of the assay: BSK_LPS_TNFa: BioMAP Diversity Plus: LPS Assay for Tumour Necrosis Factor alpha (TNFa) Biomarker Activity (AID 2283085). To be noted: primary human HUVEC with PBMC; actives raise or lower the signal. The procedure, abridged: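 Human umbilical vein endothelial cells co-cultured with PBMC were exposed to test chemical and TNFa measured by ELISA 24 h after dosing. Bidirectional curve fitting was done relative to DMSO as negative control and baseline.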

Read-out in assay [13]: Vascular cell adhesion molecule 1 (VCAM1), VCAM1 (gene 7412)
Nature of the assay: BSK_LPS_VCAM1: BioMAP Diversity Plus: LPS Assay for Vascular cell adhesion molecule 1 (VCAM1) Biomarker Activity (AID 2283086). Conditions: primary human HUVEC with PBMC; actives raise or lower the signal. The procedure, abridged:
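Human umbilical vein endothelial cells co-cultured with peripheral blood mononuclear cells under LPS stimulation were exposed to test chemical for 24 h. VCAM-1 levels were then measured by ELISA, with bidirectional curve fitting relative to DMSO as negative control and baseline.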

Read-out in assay [14]: CD38, CD38 (gene 952)
In words: BSK_SAg_CD38: BioMAP Diversity Plus: SAg Assay for CD38 Biomarker Activity (AID 2283087). Conditions: primary human HUVEC with PBMC; actives raise or lower the signal. The procedure, abridged:
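Fluorescence ELISA of cell-surface CD38 served as the read-out, with either increase or decrease fitted against DMSO controls. Cells were a human umbilical vein endothelium plus PBMC co-culture under SEB/TSST-1 stimulation, measured 24 h after dosing.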

Read-out in assay [15]: CD40, CD40 (gene 958)
In words: BSK_SAg_CD40: BioMAP Diversity Plus: SAg Assay for CD40 Biomarker Activity (AID 2283088). Conditions: primary human HUVEC with PBMC; actives raise or lower the signal. In a few lines:
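Compounds were dosed onto a human primary endothelial–PBMC co-culture, and after 24 h CD40 was quantified by ELISA using a fluorescence signal. Activity in either direction was fitted relative to DMSO.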

Read-out in assay [16]: CD69, CD69 (gene 969)
Nature of the assay: BSK_SAg_CD69: BioMAP Diversity Plus: SAg Assay for CD69 Biomarker Activity (AID 2283089). Conditions: primary human HUVEC with PBMC; actives raise or lower the signal. In a few lines:
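HUVEC co-cultured with PBMC were dosed with chemical, and CD69 was measured by ELISA with fluorescence read-out 24 h later. Bidirectional curve fitting used DMSO as negative control and activity baseline.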

Read-out in assay [17]: Monocyte Chemoattractant Protein-1 (MCP1), CCL2 (gene 6347)
Nature of the assay: BSK_SAg_MCP1: BioMAP Diversity Plus: SAg Assay for Monocyte Chemoattractant Protein-1 (MCP1) Biomarker Activity (AID 2283090). To be noted: primary human HUVEC with PBMC; actives raise or lower the signal. The procedure, abridged:
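MCP-1 levels in the endothelial–PBMC SAg co-culture were quantified by ELISA at 24 h post-dosing; both increases and decreases versus DMSO scored. Cytotoxicity monitored by SRB total protein in parallel cultures.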

Read-out in assay [18]: E-selectin (Homo sapiens) (UniProt P16581)
Nature of the assay: BSK_SAg_Eselectin: BioMAP Diversity Plus: SAg Assay for Eselectin Biomarker Activity (AID 2283091). To be noted: primary human HUVEC with PBMC; actives raise or lower the signal. In a few lines:
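Co-culture: HUVEC + PBMC. Dose compound; 24 h. ELISA for E-selectin. Bidirectional fit vs DMSO.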

Read-out in assay [19]: Monokine induced gamma interferon (MIG), CXCL9 (gene 4283)
Nature of the assay: BSK_SAg_MIG: BioMAP Diversity Plus: SAg Assay for Monokine induced gamma interferon (MIG) Biomarker Activity (AID 2283092). Conditions: primary human HUVEC with PBMC; actives raise or lower the signal. The procedure, abridged: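 HUVEC plus human PBMC co-culture, chemicals dosed and MIG (CXCL9) quantified by ELISA at 24 h. Bidirectional curve fitting against DMSO as negative control and baseline, so both gain and loss of signal count as activity.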

Read-out in assay [20]: Matrix Metallopeptidase 9 (MMP9), MMP9 (gene 4318)
In words: BSK_KF3CT_MMP9: BioMAP Diversity Plus: KF3CT Assay for Matrix Metallopeptidase 9 (MMP9) Biomarker Activity (AID 2283074). Conditions: primary human keratinocytes with fibroblasts; actives raise or lower the signal. In a few lines:
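Human keratinocyte and foreskin fibroblast co-culture exposed to chemicals for 24 h; MMP9 biomarker measured by ELISA, bidirectional fitting relative to DMSO; cytotoxicity tracked by SRB total protein staining in parallel cultures.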

The source of these data is PubChem BioAssay (EPA / NIEHS).

The source made the active and inactive calls. Rule for the calls: active = hit-call score of the fitted dose curve at least 0.9, where 1 is the maximum; inactive = score below 0.9.

E-selectin (Homo sapiens), sequence (P16581 whole entry, looked up): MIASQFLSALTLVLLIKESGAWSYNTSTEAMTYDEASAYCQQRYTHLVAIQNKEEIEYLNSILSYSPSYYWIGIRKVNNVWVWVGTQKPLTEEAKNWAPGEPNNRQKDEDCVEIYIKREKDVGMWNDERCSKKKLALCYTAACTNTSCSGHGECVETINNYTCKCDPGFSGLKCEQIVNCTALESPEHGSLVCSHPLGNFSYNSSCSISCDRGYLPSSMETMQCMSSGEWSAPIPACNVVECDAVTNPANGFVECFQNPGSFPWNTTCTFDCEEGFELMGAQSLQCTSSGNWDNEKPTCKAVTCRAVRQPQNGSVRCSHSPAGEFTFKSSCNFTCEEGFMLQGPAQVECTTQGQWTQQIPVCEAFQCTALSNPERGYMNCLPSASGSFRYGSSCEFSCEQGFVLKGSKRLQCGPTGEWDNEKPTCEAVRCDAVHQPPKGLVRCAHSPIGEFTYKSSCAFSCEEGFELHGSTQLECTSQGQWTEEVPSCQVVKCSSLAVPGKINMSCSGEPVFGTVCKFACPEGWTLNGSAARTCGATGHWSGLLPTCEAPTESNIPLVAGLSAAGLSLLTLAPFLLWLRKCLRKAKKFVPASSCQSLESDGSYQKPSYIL
Tumor necrosis factor (Homo sapiens), sequence (P01375 whole entry, looked up): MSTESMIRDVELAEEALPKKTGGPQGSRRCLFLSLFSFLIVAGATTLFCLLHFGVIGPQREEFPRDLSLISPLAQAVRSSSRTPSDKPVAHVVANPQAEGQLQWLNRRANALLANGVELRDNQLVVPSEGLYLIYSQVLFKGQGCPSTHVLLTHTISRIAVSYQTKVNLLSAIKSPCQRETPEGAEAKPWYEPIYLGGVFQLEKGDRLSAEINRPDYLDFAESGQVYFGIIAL

Consider `c1ccc2sc(SNC3CCCCC3)nc2c1`, for which the outcome in [1], in assay [2], in assay [3], in assay [4], in assay [5] and in assay [6] was inactive. The result in assay [8], in assay [9], in assay [10], in assay [13], in assay [14] and in [15] was inactive. The result in assay [16], in [17], in [18] and in assay [19] was inactive. For the same compound, the half-maximal activity concentration (AC50) – broadly, the midpoint of the concentration-response curve, whichever way the signal moves – in assay [7] is 30.2 µM (active); in assay [11] it was 0.676 µM (active); in [12], 30.5 µM (active).
For `OC(Cc1ccccc1Cl)(Cn1cncn1)C1(Cl)CC1` (stereo unspecified), the result in assay [1], in assay [20], in assay [2], in assay [3], in [4] and in [5] was inactive. The result in assay [6], in assay [7], in [8], in assay [10], in assay [11] and in assay [13] was inactive. In addition, the outcome in assay [14], in assay [15], in assay [16], in assay [17], in [18] and in [19] was inactive. Moreover, the concentration at half-maximal activity (AC50) in assay [9] was 2.02 µM (active).
Consider `O=C(O)COc1cc(Cl)c(Cl)cc1Cl`, for which the outcome in assay [1], in assay [2], in assay [3], in assay [4], in assay [5] and in [6] was inactive. For the same compound, the outcome in [7], in assay [8], in assay [9], in assay [10], in assay [11] and in assay [13] was inactive. Moreover, the outcome in assay [14], in assay [15], in [16], in assay [17], in [18] and in assay [19] was inactive.
